For experiment [1], the target named is Oxysterols receptor LXR-alpha (Homo sapiens) (UniProt Q13133). The experiment is described as follows: ATG_LXRa_TRANS: Attagene TRANS-FACTORIAL HepG2 Assay for human Liver X Receptor alpha (LXRa) (AID 2282980; active = hit-call score of the fitted dose curve at least 0.9, where 1 is the maximum). The note with it: HepG2 Attagene TRANS reporter, LXRa transactivation. The method in brief:
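HepG2 cells transiently transfected with GAL4-UAS reporter units for chimeric NR-Gal4 proteins, exposed to chemicals for 24 h. Reporter mRNA quantified by RT-PCR and capillary electrophoresis; gain of signal fitted relative to DMSO.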

Experiment [2] deals with Hepatocyte nuclear factor 4-alpha (Homo sapiens) (UniProt P41235). The experiment is described as follows: ATG_HNF4a_TRANS: Attagene TRANS-FACTORIAL HepG2 Assay for human Hepatocyte Nuclear Factor 4 alpha (HNF4a) (AID 2282982; active = hit-call score of the fitted dose curve at least 0.9, where 1 is the maximum). The note with it: HepG2 HNF4a transactivation reporter, mRNA readout. An outline of the steps:
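Transient MRTU transfection of HepG2, 24 h dosing. Readout: reporter mRNA via RT-PCR + capillary electrophoresis, fluorescence; activity fit upward relative to DMSO control.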

A short description of experiment [3]: ATG_M_06_TRANS: Attagene TRANS-FACTORIAL HepG2 Assay for M06 Transcription Factor (Internal Marker) (AID 2282983; active = hit-call score of the fitted dose curve at least 0.9, where 1 is the maximum;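 also: reporter transcript level by RT-PCR then capillary electrophoresis fluorescence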). The note with it: HepG2 Attagene TRANS M06 internal marker reporter. An outline of the steps: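 mRNA levels of a reporter transcript, quantified as FAM fluorescence on capillary electrophoresis, served as readout. HepG2 cells expressing exogenous GAL4-chimera reporter constructs were exposed for 24 h. Gain of signal over DMSO was evaluated.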

Experiment [4] can be described thus: ATG_M_32_TRANS: Attagene TRANS-FACTORIAL HepG2 Assay for M32 Transcription Factor (Internal Marker) (AID 2282984; active = hit-call score of the fitted dose curve at least 0.9, where 1 is the maximum;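 also: transcript level of a background control reporter unit measured by RT-PCR and capillary electrophoresis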). The following applies: HepG2 Attagene TRANS M32 internal marker reporter. The method in brief:
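Read-out: fluorescent reporter cDNA fragments resolved by capillary electrophoresis after RT-PCR of total RNA. Transfected HepG2 cells were exposed to chemical for 24 h. Activity scored in the positive direction relative to DMSO.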

Experiment [5] addresses Nuclear respiratory factor 1 (Homo sapiens) (UniProt Q16656). The experiment is described as follows: ATG_NRF1_CIS: Attagene CIS-FACTORIAL HepG2 Assay for human Nuclear Respiratory Factor 1 (NRF1) Orphan Gene (AID 2282987). The following applies: HepG2 NRF1 cis-element reporter, Attagene multiplex; actives raise or lower the signal. An outline of the steps:
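Using DMSO as baseline, gain- or loss-of-signal was fitted for reporter mRNA levels in HepG2 cells transiently transfected with cis-regulated reporter units. Samples were taken 24 h after dosing and read by RT-PCR with capillary electrophoresis.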

The target of experiment [6] is Myc proto-oncogene protein (Homo sapiens) (UniProt P01106). The experiment is described as follows: ATG_Myc_CIS: Attagene CIS-FACTORIAL HepG2 Assay for human Myelocytomatosis (Myc) Proto-Oncogene Transcription Factor (AID 2282990). The note with it: HepG2, Attagene cis-reporter transcription factor activity; actives raise or lower the signal. The method in brief: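 Transiently transfected HepG2 cells bearing cis-promoter reporter units for endogenous transcription factors; 24 h exposure. Reporter mRNA measured by RT-PCR, 6-FAM primer extension, HpaI cut and capillary electrophoresis; bidirectional fit relative to DMSO.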
Myc proto-oncogene protein (Homo sapiens), sequence (P01106 whole entry, looked up): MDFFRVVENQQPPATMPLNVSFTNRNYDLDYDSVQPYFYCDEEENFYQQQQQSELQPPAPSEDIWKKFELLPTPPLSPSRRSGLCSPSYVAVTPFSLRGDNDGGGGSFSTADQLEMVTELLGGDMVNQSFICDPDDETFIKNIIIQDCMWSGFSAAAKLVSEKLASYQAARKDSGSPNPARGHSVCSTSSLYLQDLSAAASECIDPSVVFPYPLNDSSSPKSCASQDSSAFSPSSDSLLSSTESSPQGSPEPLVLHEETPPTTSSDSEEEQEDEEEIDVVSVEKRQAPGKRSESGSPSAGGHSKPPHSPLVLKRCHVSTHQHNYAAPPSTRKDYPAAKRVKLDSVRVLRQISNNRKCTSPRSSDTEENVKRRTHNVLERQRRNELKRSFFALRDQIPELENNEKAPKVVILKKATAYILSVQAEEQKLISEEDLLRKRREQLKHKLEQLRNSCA

The nature of experiment [7]: ATG_NF_kB_CIS: Attagene CIS-FACTORIAL HepG2 Assay for human Nuclear Factor Kappa B (NF-kB) (AID 2282991). The following applies: HepG2 Attagene cis-factorial NF-kB reporter mRNA; actives raise or lower the signal. An outline of the steps: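 Endpoint from a 52-component multiplexed HepG2 reporter panel: cis-regulated transcription units transiently transfected, 24 h dosing, reporter mRNA quantified by RT-PCR and capillary electrophoresis, scored as increase or decrease against DMSO.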

A short description of experiment [8]: ATG_NRF2_ARE_CIS: Attagene CIS-FACTORIAL HepG2 Assay for human Nuclear Factor Erythroid 2 Related Factor 2 (NFR2) response to Antioxidant Response Elements (ARE) (AID 2282992).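 As to AC50: reporter mRNA level measured by RT-PCR and capillary electrophoresis fluorescence.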 The following applies: HepG2 Attagene ARE/NRF2 reporter, transcription factor activity; actives raise or lower the signal. The method in brief: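 Fluorescence intensity of reporter-specific cDNA fragments, separated by capillary electrophoresis, reflects mRNA induction in transfected HepG2 cells at 24 h. Activity is fitted bidirectionally, DMSO serving as baseline.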

Experiment [9] in a line: ATG_Oct_MLP_CIS: Attagene CIS-FACTORIAL HepG2 Assay for human Octamer-Binding Transcription Factor (Oct) (AID 2282993). The following applies: HepG2 Attagene cis-factorial Oct reporter, mRNA; actives raise or lower the signal. The method in brief:
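Transient MRTU transfection of HepG2 → 24 h compound treatment → RNA isolation, reverse transcription, PCR → 6-FAM primer extension, HpaI digest → capillary electrophoresis. Activity fitted both directions against DMSO.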

Experiment [10] has as its target Cellular tumor antigen p53 (Homo sapiens) (UniProt P04637). The experiment is described as follows: ATG_p53_CIS: Attagene CIS-FACTORIAL HepG2 Assay for human p53 Transcription Factor (AID 2282994). The following applies: HepG2 p53 cis-element reporter, Attagene mRNA; actives raise or lower the signal. An outline of the steps:
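Transiently transfected HepG2 (multiple cis reporter transcription units); exposure 24 h; reporter RNA via RT-PCR, 6-FAM extension, 2 h HpaI digest at 37 C, CE detection; DMSO baseline.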

Experiment [11] deals with Oxysterols receptor LXR-beta (Homo sapiens) (UniProt P55055). The experiment is described as follows: ATG_LXRb_TRANS: Attagene TRANS-FACTORIAL HepG2 Assay for human Liver X Receptor beta (LXRb) (AID 2282981; active = hit-call score of the fitted dose curve at least 0.9, where 1 is the maximum). The note with it: HepG2 Attagene TRANS GAL4-LXRb reporter, mRNA. An outline of the steps:
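Readout: fluorescent reporter mRNA fragments resolved by capillary electrophoresis after RT-PCR. System: transiently transfected human HepG2, exogenous LXRb-Gal4 chimera driving GAL4-UAS reporter, 24 h dosing. Activity fitted upward against DMSO baseline.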

The target in experiment [12] is Transcriptional activator Myb (Homo sapiens) (UniProt P10242). Description: ATG_Myb_CIS: Attagene CIS-FACTORIAL HepG2 Assay for human Myeloblastosis (Myb) Proto-Oncogene Transcription Factor (AID 2282986). The note with it: HepG2 Attagene CIS-FACTORIAL Myb reporter transcription; actives raise or lower the signal. An outline of the steps:
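In this HepG2 transient-transfection format, cis-regulated reporter mRNA is quantified 24 h post-dosing by RT-PCR with capillary electrophoresis, fitted bidirectionally to DMSO baseline.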

The nature of experiment [13]: ATG_NFI_CIS: Attagene CIS-FACTORIAL HepG2 Assay for human Nuclear Factor I (NFI) (AID 2282989). The note with it: HepG2 cis-regulatory reporter, NFI response element transcription; actives raise or lower the signal. An outline of the steps:
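Transient MRTU transfection of HepG2 → 24 h chemical dosing → total RNA, oligo(dT) RT → PCR, 6-FAM primer extension, HpaI cut → capillary electrophoresis. Endpoint fitted bidirectionally relative to DMSO.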

Experiment [14] is described as follows: BSK_3C_TissueFactor: BioMAP Diversity Plus: 3C Assay for Tissue Factor Biomarker Activity (AID 2282997). The note with it: BioMAP 3C HUVEC, tissue factor biomarker readout; actives raise or lower the signal. The method in brief:
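Tissue Factor measured by ELISA, 24 h after treatment of primary HUVEC in the BioMAP 3C setting.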

Experiment [15] is described as follows: BSK_3C_uPAR: BioMAP Diversity Plus: 3C Assay for Urokinase-type plasminogen activator receptor (uPAR) Biomarker Activity (AID 2282998). The note with it: BioMAP 3C HUVEC, uPAR biomarker ELISA; actives raise or lower the signal. An outline of the steps: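 ELISA readout of uPAR on human vascular endothelium (umbilical vein primary cells), taken 24 h after chemical dosing. Increases and decreases are both fitted relative to DMSO vehicle.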
For orientation: ELISA stands for enzyme-linked immunosorbent assay.

Experiment [16] can be described thus: BSK_3C_VCAM1: BioMAP Diversity Plus: 3C Assay for Vascular cell adhesion molecule 1 (VCAM1) Biomarker Activity (AID 2282999). The note with it: BioMAP 3C HUVEC, VCAM1 ELISA, cytokine-stimulated; actives raise or lower the signal. An outline of the steps: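 HUVEC primary cells, 24 h compound exposure; VCAM-1 by ELISA; gain/loss of signal fitted bidirectionally vs DMSO baseline.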

Experiment [17] can be described thus: BSK_4H_Eotaxin3: BioMAP Diversity Plus: 4H Assay for Eotaxin 3 Biomarker Activity (AID 2283000).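 As to outcome: CCL26 protein level quantified by ELISA in parallel with SRB cytotoxicity check.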 The following applies: primary human endothelial cells (HUVEC); actives raise or lower the signal. The method in brief:
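Eotaxin-3 (CCL26) levels were measured by ELISA in HUVEC primary cultures 24 h post-dosing. Gain or loss of signal was fitted in both directions, with DMSO serving as baseline and negative control.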

Experiment [18] has as its target Nuclear receptor subfamily 4 group A member 2 (Homo sapiens) (UniProt P43354). Description: ATG_NURR1_TRANS: Attagene TRANS-FACTORIAL HepG2 Assay for human Nuclear Receptor Related Protein 1 (NURR1) (AID 2282985; active = hit-call score of the fitted dose curve at least 0.9, where 1 is the maximum). The following applies: HepG2 Attagene TRANS reporter, mRNA readout. An outline of the steps: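 Read-out: reporter mRNA induction by RT-PCR plus capillary electrophoresis with fluorescence detection, after 24 h dosing of transfected HepG2 cells. Exogenous NR-Gal4 chimera activity drives GAL4-UAS reporter; activity fitted upward versus DMSO.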

In general, AC50 refers to the concentration at which the activity in the assay is half-maximal.

Inconclusive results are not listed. The source made the active and inactive calls. The calls were made as follows, unless noted: active = hit-call score of the fitted dose curve at least 0.9, where 1 is the maximum; inactive = score below 0.9.

Oxysterols receptor LXR-alpha (Homo sapiens), sequence (Q13133 whole entry, looked up, the tested form may be a part): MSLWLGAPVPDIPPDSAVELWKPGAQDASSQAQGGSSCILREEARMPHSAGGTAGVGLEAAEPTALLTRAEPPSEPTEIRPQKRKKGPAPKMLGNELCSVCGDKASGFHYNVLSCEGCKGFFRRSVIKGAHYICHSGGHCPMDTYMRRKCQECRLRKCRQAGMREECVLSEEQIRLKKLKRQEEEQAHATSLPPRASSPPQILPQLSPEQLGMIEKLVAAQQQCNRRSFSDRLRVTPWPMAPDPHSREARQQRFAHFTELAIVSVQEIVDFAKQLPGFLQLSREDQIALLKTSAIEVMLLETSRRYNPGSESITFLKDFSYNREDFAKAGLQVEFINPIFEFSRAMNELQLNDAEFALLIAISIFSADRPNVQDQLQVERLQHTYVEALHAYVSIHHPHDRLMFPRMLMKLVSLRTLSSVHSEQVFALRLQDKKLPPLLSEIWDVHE
Transcriptional activator Myb (Homo sapiens), sequence (P10242 whole entry, looked up): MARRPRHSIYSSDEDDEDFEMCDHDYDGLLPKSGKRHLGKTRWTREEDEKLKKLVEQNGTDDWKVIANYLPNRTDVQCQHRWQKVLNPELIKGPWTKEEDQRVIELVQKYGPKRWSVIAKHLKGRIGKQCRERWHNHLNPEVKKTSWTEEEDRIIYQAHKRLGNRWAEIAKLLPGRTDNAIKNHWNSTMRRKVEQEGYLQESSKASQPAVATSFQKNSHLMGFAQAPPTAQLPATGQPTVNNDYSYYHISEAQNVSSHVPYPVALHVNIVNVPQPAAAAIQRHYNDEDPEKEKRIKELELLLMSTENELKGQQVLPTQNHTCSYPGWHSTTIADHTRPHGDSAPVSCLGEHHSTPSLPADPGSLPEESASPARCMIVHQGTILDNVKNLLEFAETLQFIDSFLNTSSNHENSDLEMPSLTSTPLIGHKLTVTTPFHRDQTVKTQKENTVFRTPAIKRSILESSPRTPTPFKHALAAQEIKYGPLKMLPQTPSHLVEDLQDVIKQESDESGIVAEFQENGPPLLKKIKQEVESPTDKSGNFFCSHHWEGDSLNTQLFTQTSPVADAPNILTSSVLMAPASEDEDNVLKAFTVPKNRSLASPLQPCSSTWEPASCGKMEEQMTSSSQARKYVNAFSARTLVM
Cellular tumor antigen p53 (Homo sapiens), sequence (P04637 whole entry, looked up): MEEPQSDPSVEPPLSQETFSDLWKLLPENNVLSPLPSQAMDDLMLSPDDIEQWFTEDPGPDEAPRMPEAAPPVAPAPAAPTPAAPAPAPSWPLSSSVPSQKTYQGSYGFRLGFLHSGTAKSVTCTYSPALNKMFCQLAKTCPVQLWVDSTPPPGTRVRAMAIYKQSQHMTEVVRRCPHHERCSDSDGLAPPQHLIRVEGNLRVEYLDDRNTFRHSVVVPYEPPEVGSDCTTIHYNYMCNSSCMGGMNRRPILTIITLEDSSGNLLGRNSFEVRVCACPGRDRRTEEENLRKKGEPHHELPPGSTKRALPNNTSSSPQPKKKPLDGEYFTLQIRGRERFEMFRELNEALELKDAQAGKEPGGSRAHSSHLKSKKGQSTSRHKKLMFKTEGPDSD
Nuclear respiratory factor 1 (Homo sapiens), sequence (Q16656 whole entry, looked up): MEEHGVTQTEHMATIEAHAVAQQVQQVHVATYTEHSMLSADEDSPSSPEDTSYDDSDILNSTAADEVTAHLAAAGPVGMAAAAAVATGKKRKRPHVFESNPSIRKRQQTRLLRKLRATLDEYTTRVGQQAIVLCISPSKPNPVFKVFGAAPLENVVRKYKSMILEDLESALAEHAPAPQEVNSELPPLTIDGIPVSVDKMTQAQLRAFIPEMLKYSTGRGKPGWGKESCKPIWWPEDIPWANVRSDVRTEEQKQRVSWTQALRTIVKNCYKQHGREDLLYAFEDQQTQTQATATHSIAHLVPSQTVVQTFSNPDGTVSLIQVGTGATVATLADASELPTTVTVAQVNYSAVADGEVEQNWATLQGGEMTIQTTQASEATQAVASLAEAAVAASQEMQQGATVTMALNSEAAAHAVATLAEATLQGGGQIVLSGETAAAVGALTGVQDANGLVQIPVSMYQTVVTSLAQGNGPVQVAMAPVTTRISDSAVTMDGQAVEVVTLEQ
Oxysterols receptor LXR-beta (Homo sapiens), sequence (P55055 whole entry, looked up, the tested form may be a part): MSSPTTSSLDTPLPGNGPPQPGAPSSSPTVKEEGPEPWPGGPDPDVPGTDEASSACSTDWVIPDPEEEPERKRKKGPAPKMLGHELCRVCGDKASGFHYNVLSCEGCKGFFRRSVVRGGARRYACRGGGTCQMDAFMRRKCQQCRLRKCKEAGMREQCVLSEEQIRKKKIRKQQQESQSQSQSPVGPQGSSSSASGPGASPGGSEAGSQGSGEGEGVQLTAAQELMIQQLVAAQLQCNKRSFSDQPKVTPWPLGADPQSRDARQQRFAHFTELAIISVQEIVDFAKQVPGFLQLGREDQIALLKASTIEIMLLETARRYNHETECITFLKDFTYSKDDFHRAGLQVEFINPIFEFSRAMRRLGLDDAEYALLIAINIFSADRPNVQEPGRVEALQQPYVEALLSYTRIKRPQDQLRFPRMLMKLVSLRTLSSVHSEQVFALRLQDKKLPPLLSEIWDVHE
Hepatocyte nuclear factor 4-alpha (Homo sapiens), sequence (P41235 whole entry, looked up): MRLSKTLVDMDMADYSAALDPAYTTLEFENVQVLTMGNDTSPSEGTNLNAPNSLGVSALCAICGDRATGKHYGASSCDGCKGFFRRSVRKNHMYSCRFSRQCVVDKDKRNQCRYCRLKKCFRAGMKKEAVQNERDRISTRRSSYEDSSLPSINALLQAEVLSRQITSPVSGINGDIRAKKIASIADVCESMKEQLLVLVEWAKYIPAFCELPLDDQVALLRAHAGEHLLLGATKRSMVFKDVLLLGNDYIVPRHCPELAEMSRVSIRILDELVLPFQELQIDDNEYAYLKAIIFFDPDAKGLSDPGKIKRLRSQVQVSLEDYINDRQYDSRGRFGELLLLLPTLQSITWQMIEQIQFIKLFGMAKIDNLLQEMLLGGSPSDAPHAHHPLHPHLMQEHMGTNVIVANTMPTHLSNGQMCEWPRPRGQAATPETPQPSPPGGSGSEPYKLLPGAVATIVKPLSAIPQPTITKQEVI
Nuclear receptor subfamily 4 group A member 2 (Homo sapiens), sequence (P43354 whole entry, looked up, the tested form may be a part): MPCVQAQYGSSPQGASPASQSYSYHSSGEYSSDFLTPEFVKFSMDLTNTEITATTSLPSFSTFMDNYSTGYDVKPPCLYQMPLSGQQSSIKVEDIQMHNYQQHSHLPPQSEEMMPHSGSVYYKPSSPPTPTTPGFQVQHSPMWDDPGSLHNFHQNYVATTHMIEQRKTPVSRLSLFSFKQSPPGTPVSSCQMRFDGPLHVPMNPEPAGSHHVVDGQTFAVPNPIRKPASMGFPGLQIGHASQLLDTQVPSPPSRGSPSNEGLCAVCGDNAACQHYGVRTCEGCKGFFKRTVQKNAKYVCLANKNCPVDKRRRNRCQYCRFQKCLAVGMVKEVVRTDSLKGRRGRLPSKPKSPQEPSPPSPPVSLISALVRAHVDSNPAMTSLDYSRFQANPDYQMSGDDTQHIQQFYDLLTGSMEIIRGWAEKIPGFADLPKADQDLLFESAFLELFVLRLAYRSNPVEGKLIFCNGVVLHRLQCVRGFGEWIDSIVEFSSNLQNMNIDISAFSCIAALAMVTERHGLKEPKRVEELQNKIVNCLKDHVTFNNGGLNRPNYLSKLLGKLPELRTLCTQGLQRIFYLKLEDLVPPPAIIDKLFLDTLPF

Take `Clc1nc(C(Cl)(Cl)Cl)c(Cl)c(Cl)c1Cl`: the molecule was called inactive in experiment [1], in experiment [2], in experiment [3], in experiment [4], in experiment [5] and in experiment [6]. Also, the call in experiment [7], in experiment [9] and in experiment [10] was inactive. For the same molecule, the AC50 in [8] is 27.6 µM (active).

Turning to `Cc1ccc(O)c(C(C)(C)C)c1`, the outcome in [1], in [11], in experiment [4], in experiment [5], in [13] and in experiment [10] was inactive. For the same molecule, the AC50 was 184 µM (active) in experiment [12]; 79.5 µM (active) in [6]; 100 µM (active) in experiment [7]; 25.2 µM (active) in experiment [8]; 36.7 µM (active) in [14]; 20 µM (active) in experiment [15]. Besides, the AC50 in experiment [16] is 30 µM (active); in experiment [17] it was 35 µM (active).

As to `C=C(C)[C@@H]1CCC2=CC(=O)C[C@@H](C)[C@]2(C)C1`, the outcome in experiment [1], in [3], in experiment [4], in [12], in experiment [5] and in [6] was inactive. The call in [7], in experiment [9] and in [10] was inactive. For the same molecule, in experiment [8], the AC50 was 80.7 µM (active).

Turning to `CCCCC[Si](OCC)(OCC)OCC`, the outcome in experiment [1], in [11], in [3], in experiment [12], in experiment [5] and in experiment [13] was inactive. Moreover, the outcome in experiment [6], in experiment [7], in experiment [8] and in [9] was inactive.

With `CCCCCC(=O)OCCc1ccccc1`, the outcome in [1], in experiment [3], in experiment [4], in experiment [12], in experiment [5] and in experiment [13] was inactive. Also, the outcome in [6], in experiment [8], in experiment [9] and in experiment [10] was inactive.

For `CC(C)[C@H]1CC[C@@H](C)CC1=O`, the result in experiment [1], in [2], in experiment [3], in [4], in experiment [18] and in experiment [12] was inactive. Besides, the call in experiment [5], in experiment [13], in experiment [6], in experiment [8], in [9] and in experiment [10] was inactive.

For the molecule `CCN(CC)CCOC(=O)c1ccc(N)cc1`, the molecule was called inactive in experiment [1], in experiment [4], in experiment [5], in experiment [13], in experiment [6] and in experiment [7]. In addition, the call in experiment [8], in experiment [9] and in experiment [10] was inactive.

`N#Cc1nc(Cl)c(Cl)c(Cl)c1Cl`: the call in experiment [1], in [3], in experiment [4], in experiment [18] and in experiment [6] was inactive. Further, the AC50 in experiment [2] is 5.77 µM (active); in experiment [5], 5.93 µM (active); in [13], 6.05 µM (active); in experiment [7] it was 4.63 µM (active); in experiment [8] it was 0.885 µM (active); in experiment [9] it was 2.54 µM (active).

As to `COc1nc(C)nc(N)n1`, the outcome in experiment [1], in experiment [2], in experiment [3], in experiment [4], in experiment [18] and in experiment [12] was inactive. Further, the molecule was classed as inactive in experiment [5], in experiment [13], in experiment [6], in [7], in experiment [8] and in experiment [9].

As for `C[C@H]1C[C@@H]2[C@H]([C@@H](O)C[C@@]3(C)[C@H]2CC[C@]3(O)C(=O)CO)[C@@]2(C)C=CC(=O)C=C12`, the outcome in experiment [1], in experiment [11], in experiment [3], in [12], in [13] and in [6] was inactive. The molecule was classed as inactive in experiment [7], in experiment [14], in [15], in [16] and in experiment [17]. In addition, the AC50 in experiment [8] is 26.7 µM (active).

With `CC(=O)c1c(C)cc(C(C)(C)C)cc1C`, the call in experiment [1], in [2], in experiment [3], in [18], in experiment [12] and in experiment [13] was inactive. Also, the result in experiment [6], in experiment [7], in experiment [9] and in [10] was inactive.

The values above are taken from PubChem BioAssay (EPA / NIEHS).
